# Source: PubChem BioAssay (National Center for Advancing Translational Sciences (NCATS))
# A selection: hits, their analogues and other compounds. The true share with any hit is near 5.7%.
# PI5P4Ka inh – blocks human PI5P4K alpha kinase activity; PI5P4Kalpha enzyme, ADP-Glo luminescence, 60 min; hits give low values; 1.2% of 330,000 active; max response, %; AID 652105; P48426; active means max response of -50% or lower; inconclusive means between -30% and -50%; inactive means -30% or higher; further: value at the top dose of about 77 µM
#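 Quantitative HTS of the MLSMR library against PI5P4Kalpha with substrate. ATP added last at 5 microM final; room temperature, 60 minutes. Remaining ATP depleted, ADP converted and read as luminescence.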
# L3MBTL1 inh – inhibitors of human L3MBTL1. Q9Y468. AlphaScreen L3MBTL1–H3K9me1 peptide binding. AID 485360. Potency, µM (highest dose often 57.1 µM), most hits filed as inhibitors. 0.66% of 230,000 active; further: nearly all actives have a fitted effect of over 60% in size
#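 First, the protein-peptide complex forms for 30 min at room temperature (L3MBTL1 50 nM, biotinylated H3K9me1 peptide 75 nM). Next, compounds are pin-transferred and incubated 30 min. Finally, AlphaScreen beads are added and read after 30 min.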
# HP1b binding inh – blocks HP1-beta chromodomain binding to methylated histone tails. Potency, µM (titrated, usually from 114 µM), most hits filed as inhibitors. AID 540317. AlphaScreen HP1-beta / biotin-H3K9me3 peptide binding. 0.56% of 390,000 active. P83916; further: nearly all actives have a fitted effect of over 70% in size
# Target sequence (P83916 whole entry, looked up): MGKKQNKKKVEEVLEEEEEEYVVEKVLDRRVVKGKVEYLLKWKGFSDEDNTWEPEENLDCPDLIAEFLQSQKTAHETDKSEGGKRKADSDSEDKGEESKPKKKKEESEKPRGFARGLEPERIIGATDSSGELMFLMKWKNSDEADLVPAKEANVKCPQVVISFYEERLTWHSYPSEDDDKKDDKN
#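 HP1-beta protein (50 nM final) preincubated 30 min at room temperature with biotinylated H3(1-18)K9me3 peptide (50 nM) in PBS pH 7.4, 0.01% Tween-20, then compound added for 30 min. AlphaScreen streptavidin donor/nickel chelate acceptor beads (10 ug/mL final), 30 min dark, luminescence read.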
# JMJD2E inh – blocks human JMJD2E demethylase activity | Potency, µM (highest dose often 57.1 µM), most hits filed as inhibitors | B2RXH2 | 1.6% of 230,000 active | AID 2147 | JMJD2E catalytic domain, FDH-coupled NADH fluorescence (FDH is formaldehyde dehydrogenase); active means well fitted inhibition curve with a large enough effect, not every such curve was filed as active; inconclusive means small, poorly fitted or top-dose-only effect, or another doubt; inactive means no such curve, though single readings can be large or run the other way; further: nearly all actives have a fitted effect of over 50% in size
# Target sequence (B2RXH2 1-337 limits assumed): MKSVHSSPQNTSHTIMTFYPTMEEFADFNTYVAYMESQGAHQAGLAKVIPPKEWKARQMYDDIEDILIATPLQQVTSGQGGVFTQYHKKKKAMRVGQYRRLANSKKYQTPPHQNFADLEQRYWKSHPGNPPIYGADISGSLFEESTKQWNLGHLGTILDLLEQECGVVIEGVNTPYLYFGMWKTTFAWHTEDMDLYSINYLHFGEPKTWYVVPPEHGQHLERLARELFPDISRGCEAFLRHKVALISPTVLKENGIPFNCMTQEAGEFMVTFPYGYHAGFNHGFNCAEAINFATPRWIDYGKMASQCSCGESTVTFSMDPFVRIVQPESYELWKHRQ
# BAZ2B block – blocks human BAZ2B; 4.4% of 360,000 active; Potency, µM (highest dose often 114 µM), most hits filed as inhibitors; AlphaScreen BAZ2B-H3K14Ac peptide displacement; AID 504333; further: nearly all actives have a fitted effect of over 60% in size
#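 BAZ2B 50 nM plus b-H3(5-23)K14Ac 50 nM, PBS pH 7.4/0.01% Tween-20, 30 min RT; compound added (max 110 uM), 30 min RT; streptavidin donor/Ni-chelate acceptor beads 10 ug/mL final, 20 min dark; AlphaScreen read.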
# JMJD2A Tudor – blocks the human JMJD2A Tudor domain | O75164 | AlphaScreen JMJD2A-Tudor / H3K4me3 peptide binding | Potency, µM (titrated, usually from 114 µM), most hits filed as inhibitors | 4.4% of 390,000 active; further: nearly all actives have a fitted effect of over 50% in size
# A number is an active result; – = inactive; ? = inconclusive; · = no result given. Unless noted, the call rests on the fitted dose curve; in most records, active means well fitted inhibition curve with a large enough effect; inconclusive means small, poorly fitted or top-dose-only effect; inactive means no such curve, though single readings can be large or run the other way.
SMILES,PI5P4Ka inh,L3MBTL1 inh,HP1b binding inh,JMJD2E inh,BAZ2B block,JMJD2A Tudor
Cc1ccc(C)c(OCCOCCN2CC(C)OC(C)C2)c1C (configuration not stated),–,·,?,?,25µM,1µM
N#CC1=C2SCN(Cc3ccco3)CN2C(=O)CC1c1cccc2ccccc12 (configuration not stated),-59.8,–,?,?,?,56.2µM
CCC(C)(C)c1nnc(NC(=O)CCC2CCCCC2)s1,–,·,–,·,·,–
COc1ccc(N2CCN(C(=O)C(Cc3ccccc3)n3cccc3)CC2)cc1 (configuration not stated),–,·,?,–,28µM,56µM
Cc1ccccc1N1CC(C(=O)Nc2ccc(S(=O)(=O)NCC3CCCO3)cc2)CC1=O (configuration not stated),–,·,–,·,–,89.1µM
CCOC(=O)c1c(-n2cnnn2)sc2c1CCCC2,–,–,–,?,–,–
COc1cc2c(cc1OC)CN(CC(=O)Nc1ccc(C)c(S(=O)(=O)N3CCOCC3)c1)CC2,–,·,–,·,?,–
CCOc1ccc2nc(N/C(N)=N/C(=S)Nc3ccc(C)c(C)c3)nc(C)c2c1,–,–,–,?,–,–
CC(C)CN(CC(C)C)CC(O)Cn1cc(/C=C/C(=O)c2ccccc2)c2ccccc21 (configuration not stated),·,·,–,·,89µM,–
Cc1ccc(C2(CCNCc3ccc(N(C)C)cc3)CCOC(C(C)C)C2)cc1 (configuration not stated),–,?,?,–,35µM,40µM
Nc1nc(NC(=O)c2cccnc2)nn1-c1ccccc1,–,–,–,–,79µM,11µM
COCCN(CCOC)S(=O)(=O)c1ccc(NC(=O)c2cnccn2)cc1,–,–,–,·,–,–
COc1cc(CC(=O)NNC(=O)c2cccs2)cc(OC)c1OC,–,–,–,·,·,–
CC(C)(C)c1ccc(-c2n[nH]c(=S)n2C2CCCC2)cc1,·,·,–,–,–,?
C[C@@H]1NC(=O)N(CCCn2ccnc2)C1=O,–,·,–,·,50µM,–
CCCCN1CCc2nc(N3CCN(c4ncccn4)CC3)ncc2C1,·,·,–,·,56µM,79µM
c1coc(-c2cnc3ccccc3n2)c1,–,·,·,·,·,·
Cc1ccc2oc(C(=O)Nc3c(C(=O)c4ccc(C)c(F)c4)oc4ccccc34)cc(=O)c2c1,·,·,–,·,–,–
CCCOc1ccc(C2C(=O)N(C3CCCCCC3)CC(=O)N2CCCOCC)cc1OC (configuration not stated),·,·,–,·,–,–
CCOC(=O)CSc1n[nH]c(=S)s1,?,–,?,10µM,?,?
CN(C)c1ccc(-c2nc(-c3cc4cc(Cl)ccc4oc3=O)cs2)cc1,·,·,–,·,–,–
COc1cccc(/C=N/NC(=O)C(=O)N2CCCC2)c1OC,–,–,–,–,–,–
CCN1CCN(C(=O)c2cc(-c3ccc(Cl)s3)nc3ccccc23)CC1,–,·,–,·,–,–
CN(C)c1nc(N/N=C/c2ccccc2O)nc(Nc2ccc(F)cc2)n1,–,·,–,28µM,?,–
Nc1ccc2cccc(O)c2c1,-80,·,?,·,·,28µM
SMILES,PI5P4Ka inh,L3MBTL1 inh,HP1b binding inh,JMJD2E inh,BAZ2B block,JMJD2A Tudor
COc1ccccc1OCCCCn1c(-c2ccc(Cl)cc2)nc2ccccc2c1=O,·,·,–,·,–,–
CCOC(=O)C1CCN(Cc2ccc(C(=O)OC)cc2)CC1,·,·,–,?,50µM,5.6µM
O=[N+]([O-])c1ccccc1/C=C/C=N/n1c(-c2ccccc2)n[nH]c1=S,–,–,?,–,?,56µM
CCOc1ccc(-c2nnc(SCC(=O)Nc3cccc(C#N)c3)o2)cc1,·,·,–,·,–,?
CCN(CC)CCNC(=O)c1cc(-c2ccco2)nc2ccccc12,–,·,–,?,–,63µM
COC(=O)N/N=C/c1cc(OC)c(O)c([N+](=O)[O-])c1,–,–,–,–,–,–
O=c1nc2s/c(=C\c3ccco3)c(=O)n2nc1Cc1ccc(F)cc1,-56,·,?,–,22µM,56µM
Cc1ccc(S(=O)(=O)Nc2ccc(O)c(Sc3ncn[nH]3)c2)cc1,–,–,–,–,–,–
Fc1ccc(/C=N/n2c(C3CCCCC3)n[nH]c2=S)cc1,–,·,?,·,–,56µM
O=C(O)c1ccc(N2CCc3ccccc32)c([N+](=O)[O-])c1,-79.0,·,–,·,?,–
COc1ccc(C2CC2/C(=N/O)c2ccccc2)cc1 (configuration not stated),?,–,?,–,–,14µM
CCN(C(=O)C1CCN(S(=O)(=O)c2cc(Br)cc3c2N(C(C)=O)CC3)CC1)c1cccc(C)c1,·,·,–,·,–,–
Cc1ccc(-c2nnc(SCc3ccccc3C#N)o2)cc1,·,·,–,·,–,–
O=C(O)c1ccccc1SC1=NS(=O)(=O)c2ccccc21,·,·,·,·,·,–
CCOc1cc(NS(=O)(=O)c2ccc(NC(C)=O)cc2)c(OCC)cc1NC(=O)c1cccs1,–,–,–,–,–,–
COc1ccc(NC(=O)CSc2cn(CC(=O)N3CCOCC3)c3ccccc23)cc1OC,·,·,–,·,–,–
COc1ccc(CCNC(=O)c2nn(-c3ccc(C)cc3)c(=O)c3c2c2ccccc2n3C)cc1OC,·,·,–,·,·,–
CCOc1ccc(S(=O)(=O)N(CC)CC)cc1NS(=O)(=O)c1ccc(F)c(F)c1F,–,–,–,–,–,50µM
CCc1nnc(NC(=O)c2ccc(S(=O)(=O)N3CCCC(C)C3)cc2)s1 (configuration not stated),–,·,–,·,–,–
COc1ccc(/C=C2\SC(=O)NC2=S)cc1OC,-70.4,–,?,–,39.8µM,79.4µM
O=C(Nc1nnc(SCc2ccc(F)cc2)s1)c1cccnc1Cl,–,–,–,–,–,–
Cc1ccnc(Nc2nc(-c3ccc(O)cc3)cs2)c1,–,–,–,·,?,?
CCc1nc(N2CCCC(C)C2)c2oc3ccccc3c2n1 (configuration not stated),·,–,–,?,–,20µM
Cn1c(N)c(C(=O)COC(=O)c2cc(C(F)(F)F)nc3ccccc23)c(=O)n(Cc2ccccc2)c1=O,–,–,–,?,–,–
C=CCc1cccc(OC)c1OCCOCCNCCO,–,·,–,?,56µM,5.6µM
O=C1NC(c2ccc(Br)cc2)Nc2ccccc21 (configuration not stated),–,–,–,·,–,–
COc1cccc(C(Nc2ccccc2)c2ccc3ccc(C)nc3c2O)c1 (configuration not stated),–,·,·,·,·,·
COc1ccccc1N1CCN(CC(O)COc2ccc(C)cc2C(C)(C)C)CC1 (configuration not stated),·,·,?,·,32µM,?
CCOC(=O)c1c(C)[nH]c(C)c1S(=O)(=O)N1CCC(C(=O)N2CCN(c3cccc(C)c3)C(C)C2)CC1 (configuration not stated),·,·,–,·,79µM,?
O=c1ccc(N=Nc2ccccc2)ccc1O,–,–,?,5.6µM,11µM,50µM
